Compound activity: PubChem, The Scripps Research Institute Molecular Screening Center
Compounds with a hit are over-represented: about 3.5% of the library has one in this group of screens.
TEAD-YAP block = TEAD-YAP interaction inhibition, primary screen, TEAD-YAP interaction inhibitor project, luminescence, HEK-TIYL cells. TEAD-Gal4/YAP UAS-luciferase luminescence. 640,000 compounds, 1.4% hits. inhibition, % at 9.12 µM. AID 1259422, 2018; in the data active means inhibition above about 32%;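 further: 0% = median of test compound wells and 100% = reference inhibitor wells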
MITF primary = MITF inhibitors, primary screen, biochemical, AlphaScreen, human | 650,000 compounds, 0.91% hits | AlphaScreen MITF homodimerization, bead proximity signal | AID 1259374, 2018 | Microphthalmia-associated transcription factor (Homo sapiens), O75030 | inhibition, % at 2.6 µM; in the data active means inhibition above about 50%;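 further: 0% = vehicle wells with protein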
FBW7 act = FBW7 E3 ligase activators, primary screen, biochemical, AlphaScreen, human. 650,000 compounds, 0.13% hits. normalized activity (activation), % at 26.1 µM. AlphaScreen FBW7–phospho-cyclin E peptide binding, activator screen. F-box/WD repeat-containing protein 7 (Homo sapiens), Q969H0; in the data active means normalized activity above about 1.9%;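 further: purified mutant Fbw7 with reduced substrate affinity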
GPR151 activ = activators of human GPR151, primary screen, cell-based, PathHunter beta-arrestin, luminescence; G-protein coupled receptor 151 (Homo sapiens), Q8TDV0; PathHunter beta-arrestin GPR151 cells; activation, % at 11.2 µM; 650,000 compounds, 1% hits; in the data active means activation above about 4.9%;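 further: 0% = median of compound wells and 100% = cells with positive control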
Target sequence (Q8TDV0 whole entry, looked up): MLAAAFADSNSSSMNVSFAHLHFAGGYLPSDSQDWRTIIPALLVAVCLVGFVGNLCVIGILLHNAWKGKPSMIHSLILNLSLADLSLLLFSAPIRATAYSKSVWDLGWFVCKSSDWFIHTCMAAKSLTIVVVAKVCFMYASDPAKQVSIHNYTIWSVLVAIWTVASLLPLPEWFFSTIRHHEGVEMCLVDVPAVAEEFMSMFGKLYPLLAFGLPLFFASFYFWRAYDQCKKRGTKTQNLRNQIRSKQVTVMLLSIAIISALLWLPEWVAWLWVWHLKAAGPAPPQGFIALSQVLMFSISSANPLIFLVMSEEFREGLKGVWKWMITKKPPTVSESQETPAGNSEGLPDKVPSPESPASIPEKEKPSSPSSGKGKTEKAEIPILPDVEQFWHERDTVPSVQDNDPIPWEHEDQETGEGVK
MITF confirm = MITF inhibitors, retest of hits, confirmation, biochemical, AlphaScreen, triplicate; shares compounds with MITF primary; AlphaScreen MITF homodimerization, biotin/His-MITF beads; inhibition, % at 2.6 µM; 4,700 compounds, 16% hits;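 active means inhibition above a cutoff derived from the DMSO control wells, cut at about 28% in these data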;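 further: 0% = MITF dimer wells with DMSO only; inhibitors lower the bead chemiluminescence by keeping MITF from dimerizing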
AS interf DR = AlphaScreen optical interference compounds, dose response, counter-screen, biochemical, HTS. AlphaScreen optical interference counterscreen, cell-free. shares compounds with MITF primary. 480 compounds, 6% hits. AID 1259373, 2018. IC50, µM; call rule not given here
AlphaScreen intf2 = AlphaScreen optical interference compounds, counter-screen for MITF inhibitor project, biochemical, triplicate | LysRS AlphaScreen counterscreen, signal interference | 4,700 compounds, 7.6% hits | shares compounds with MITF primary | inhibition, % at 2.6 µM;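 active means inhibition above a cutoff derived from the DMSO control wells, cut at about 30% in these data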
* marks the source's active call; other numbers are inactive results; . = no result shown.

SMILES	TEAD-YAP block	MITF primary	FBW7 act	GPR151 activ	MITF confirm	AlphaScreen intf2	others
C1CCC(N2CCN(C3CC4CCC3C4)CC2)C1 (stereo unspecified)	-4	67*	0	1	-2	1
COc1cc(C)c(CN2CCN(CCO)CC2)cc1C	2	51*	0	1	2	5
CCC(C)N1CCN(Cc2ccccc2[N+](=O)[O-])CC1 (stereo unspecified)	7	74*	0	1	13	-14
CCc1ccc(CN2CCN(C(=O)Cc3ccccc3)CC2)cc1	11	33	0	0	.	.
O=C1NC2(CCNCC2)Nc2ccc(Cl)cc21	3	9	0	0	.	.
O=C(COc1ccc(Br)cc1)N1CCN(Cc2ccc3c(c2)OCO3)CC1	9	64*	0	2	14	25
Cc1cccc(OCC(=O)N2CCN(Cc3ccccc3Cl)CC2)c1	5	66*	0	0	11	21
CCn1c(O)c(C(c2ccccn2)c2c(O)n(CC)c(=S)[nH]c2=O)c(=O)[nH]c1=S	5	54*	0	1	20	56*
CCN1CCN(Cc2cc(OC)c(OC)cc2Br)CC1	-1	4	0	0	.	.
CC[C@@]1(O)C(=O)OCc2c1cc1n(c2=O)Cc2cc3c(O)cccc3nc2-1	78*	34	0	-2	.	.
Cc1ccccc1CN1CCN(Cc2ccc3c(c2)OCO3)CC1	12	58*	0	0	2	4
COc1ccc(CN2CCN(C(=O)Cc3ccccc3)CC2)cc1Br	8	53*	0	0	15	22
COc1ccc(CCNCc2cc(OC)c(OC)cc2OC)cc1	7	61*	0	-1	-4	-3
CN(C)C(=O)c1ccc(Cn2nc(C(=O)Nc3ccc4c(c3)OCO4)c3ccccc32)cc1	-7	-13	0	-6	.	.
CCn1nc(/C=C/c2ccccc2)nc2c(=O)n(C)c(=O)nc1-2	33*	6	-2	-6	.	.
COc1ccc(CN2CCN(C(=O)COc3ccc(Cl)cc3)CC2)cc1	5	58*	0	0	14	17
Fc1ccc(CN2CCN(Cc3ccccc3Cl)CC2)cc1	-12	70*	0	0	11	30*
O=C(Cc1ccccc1)N1CCN(Cc2cccnc2)CC1	1	69*	0	0	-1	-3
COc1ccc(CN2CCN(Cc3ccccc3C)CC2)cc1Br	1	83*	0	0	-2	2
COc1ccc(N2C(=O)NC(=O)/C(=C/c3ccc(Br)o3)C2=O)cc1	3	73*	0	3	.	.
Fc1ccc(CN2CCN(Cc3ccc(Cl)cc3)CC2)cc1	10	68*	0	0	2	16
CC(C)N1CCN(Cc2cccc(F)c2)CC1CCO (stereo unspecified)	-11	-4	0	1	.	.
O=[N+]([O-])c1ccccc1CN1CCN(Cc2ccccc2)CC1	-10	17	0	2	.	.
CN1CCN(c2ccc([N+](=O)[O-])cc2C(F)(F)F)CC1	-2	5	0	1	.	.
CCOc1ccc(NC(=O)CCc2nc(C3=CCN(C)CC3)no2)cc1	2	83*	-2	-1	93*	70*
SMILES	TEAD-YAP block	MITF primary	FBW7 act	GPR151 activ	MITF confirm	AlphaScreen intf2	others
O=[N+]([O-])c1ccccc1CN1CCN(Cc2ccccc2Br)CC1	-1	58*	0	-1	2	2
CCOc1cc(CN2CCN(Cc3ccccc3)CC2)ccc1O	1	56*	0	4	5	-3
CC(C)N1CCN(Cc2cccc([N+](=O)[O-])c2)CC1	-20	67*	0	1	4	10
CCN1CCN(Cc2c(C)noc2C)CC1	1	83*	0	-1	13	15
O=C1CC(=O)N(c2ccc(Br)cc2)C(=O)N1	-4	-1	0	-1	.	.
COc1ccccc1CCNCc1cc(OC)c(OC)cc1OC	2	28	0	-2	.	.
CC(C)(C)C(=O)NNCc1ccccc1	9	2	0	-2	.	.
CN(N=O)c1cc(O)ccc1O	7	78*	0	1	62*	-19	AS interf DR=>6.5
O=C(Cc1noc2ccccc12)N1CCN(Cc2nc3ccccc3[nH]2)CC1	4	77*	0	2	5	17
CC(C)(C)C(C(Oc1ccc(Cl)cc1)n1cncn1)n1nnnc1C1(N)CCCCC1 (stereo unspecified)	-9	-2	0	-2	.	.
Fc1ccc(CN2CCN(c3ccc(Cl)cc3)CC2)cc1	0	9	0	2	.	.
CCN(CC)c1ncnc2c1ncn2[C@@H]1O[C@H](COP(=O)(O)OP(=O)(O)C(Br)(Br)P(=O)(O)O)C(O)[C@@H]1O (stereo partly specified)	.	73*	0	3	88*	-23	AS interf DR=>6.5
COCCN(CCOC)P1(=O)C=C(c2ccccc2)SC(c2ccccc2)=C1	5	-3	0	0	.	.
CCOC(=O)C1C2NC(=S)N(c3c(C)cccc3C)C1(C)Oc1c(Cl)cc(Cl)cc12 (stereo unspecified)	-14	-1	0	2	.	.
COc1ccc2[nH]cc(CN(C)C)c2c1	12	9	1	2	.	.
CN1C(=C2C(=O)NC(=S)NC2=O)Sc2ccccc21	2	7	0	0	.	.
CCCCCCC[n+]1ccc(-c2cc[n+](CCCCCCC)cc2)cc1	17	-2	0	0	.	.
Fc1cccc(CN2CCN(Cc3ccccc3)CC2)c1	8	64*	0	-1	-4	-7
OCCN1CCN(Cc2c(F)cccc2Cl)CC1	-8	10	0	0	.	.
CC(=O)c1ccc(N2CCN(Cc3cccc(O)c3)CC2)cc1	-3	31	0	0	.	.
CCOC(=O)C1=C(C)OC(N)=C(C#N)C12C(=O)N(CC(=O)OC)c1ccccc12 (stereo unspecified)	-6	-3	0	1	.	.
COc1cc(N2CCOCC2)ccc1/C=C1\C(=O)NC(=O)N(Cc2cccs2)C1=O	9	2	0	-1	.	.
O=C(Nc1cc(Br)ccc1C(=O)c1ccccc1)c1ccc(Br)cc1F	12	13	1	-1	.	.
